Reference: PubChem BioAssay (NCATS)
Inconclusive results are not listed. Where a call stands in place of a potency, no number is given. Unmarked numbers belong to inactive results. Calls of active or inactive are those of the source. Calls follow the shape of the dose curve; as a rule, active = well fitted cell-killing curve with a large enough effect; inconclusive = small, poorly fitted or top-dose-only effect, or effect the other way; inactive = flat fitted curve, though single readings scatter. Where a SMILES comes first, the peptide text is derived from it. [ ]: non-standard residue; d: D form. ξ: configuration not given here. ξPhe(βξ-Me) = CC(c1ccccc1)C(N)C(=O)O; GABA = NCCCC(=O)O

Each compound was assayed on Es-2 (assay: Primary qHTS to identify gynecologic anti-cancer compounds using libraries of approved drugs and bioactive compounds (AID 1345084; also: nearly all actives have a fitted effect of over 55% in size)). Conditions: Gynecologic cancer cell panel viability, ATPlite luminescence, 48 h; series mostly up to 57.5 µM.
Procedure, shortened: (§1)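 Cytotoxicity screen measuring ATP content by luciferase luminescence. Each compound is applied at five concentrations for 48 h at 37 C with 5% CO2.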

Structure (SMILES) | activity change, negative = cytotoxicity | Potency
C=CC(C)(O)CC/C=C(\C)C(=O)OC1CC2(C(=O)O)CCC3(C)C(=CCC4C5(C)CCC(OC6OC(COC7OCC(O)C(O)C7O)C(O)C(OC7OCC(O)C(O)C7O)C6OC6OC(CO)C(O)C(O)C6OC6OCC(O)C(O)C6O)C(C)(C)C5CCC43C)C2CC1(C)C (centres undefined) | 6.29% [at 6.55 µM] | 
C=C1CC2[C@]3(C)C(=C(O)C(=O)[C@@]2(C)[C@]2(C(=O)OC)C(=O)C(C)OC(=O)[C@@]12C)C(C)(C)C(=O)CC3O (some centres undefined) |  | inactive
C=C1CCC(OC(C)=O)C2(C)CC3(O)OC(=O)C(C)=C3CC12 (centres undefined) |  | inactive
C[C@@H]1CC[C@H]2C(C)(C)[C@H](O)[C@H](O)C[C@]2(C)[C@@]12Cc1c(O)cc3c(c1O2)CNC3=O |  | inactive
C[C@H]1[C@H](C)CC[C@]2(C(=O)O[C@@H]3O[C@H](CO)[C@@H](O)[C@H](O)[C@H]3O)CC[C@]3(C(=O)O)C(=CCC4[C@@]5(C)CC[C@H](O[C@@H]6O[C@H](CO)[C@@H](O)[C@H](O)[C@H]6O)C(C)(C)C5CC[C@]43C)[C@H]12 (some centres undefined) | -10.9% [at 11.6 µM] | 
C1CCN2CC3C[C@@H](CN4CCCC[C@@H]34)[C@H]2C1 |  | inactive
O=C(COc1ccc(Cl)cc1)NC1CCC(NC(=O)COc2ccc(Cl)cc2)CC1 (centres undefined) |  | inactive
COc1cc(C(O)C(CO)Oc2ccc(CCCO[C@@H]3O[C@@H](C)[C@H](O)[C@@H](O)[C@H]3O)cc2OC)ccc1O (some centres undefined) |  | inactive
CC(C)=CC/C=C(/C)[C@H]1CC[C@]2(C)[C@@H]1[C@H](O)CC1[C@@]3(C)CC[C@H](O)C(C)(C)[C@@H]3[C@@H](O[C@@H]3O[C@H](CO)[C@@H](O)[C@H](O)[C@H]3O[C@@H]3O[C@@H](C)[C@H](O)[C@@H](O)[C@H]3O)C[C@]12C (some centres undefined) |  | inactive
CC1CC(O)C2(C)C(C(=O)O)=CCCC2C1(C)CCc1ccoc1 (centres undefined) |  | inactive
C/C=C(\C)C(=O)O[C@@H]1CC2[C@@H](CC=C3C[C@@H](O[C@H]4C[C@H](OC)[C@H](O[C@H]5C[C@H](OC)[C@H](O[C@H]6C[C@H](OC)[C@H](O[C@H]7C[C@@H](OC)[C@H](O[C@@H]8O[C@H](CO)[C@@H](O)[C@H](O)[C@H]8O)[C@@H](C)O7)[C@@H](C)O6)[C@@H](C)O5)[C@@H](C)O4)CC[C@@]32C)[C@@]2(O)CC[C@H](C(C)=O)[C@@]12C (some centres undefined) | -1.08% [at 6.55 µM] | 
C[C@@H]1O[C@@H](O[C@H]2[C@H](OC(=O)[C@]34CCC(C)(C)C[C@H]3C3=CCC5[C@@]6(C)C[C@H](O)[C@H](O[C@@H]7O[C@H](CO[C@@H]8OC[C@H](O)[C@H](O)[C@H]8O)[C@@H](O)[C@H](O)[C@H]7O)C(C)(C)C6CC[C@@]5(C)[C@]3(C)C[C@H]4O)OC[C@@H](O)[C@@H]2O)[C@H](O)[C@H](O[C@@H]2OC[C@](O)(CO)[C@H]2O)[C@H]1O[C@@H]1OC[C@H](O)[C@H](O[C@@H]2OC[C@@H](O)[C@H](O)[C@H]2O)[C@H]1O (some centres undefined) | -0.0559% [at 6.55 µM] | 
O=C(NCC(=O)N1CC[C@H](NC2CCC(O)(c3ccc(-c4ncccn4)cn3)CC2)C1)c1cccc(C(F)(F)F)c1 (some centres undefined) |  | inactive
CCNC(=O)CCC/C=C\C[C@@H]1[C@@H](/C=C/C(O)CCc2ccccc2)[C@@H](O)C[C@@H]1O (some centres undefined) |  | inactive

These compounds were tested on HeLa in the same assay as above. Conditions: Gynecologic cancer cell panel viability, ATPlite luminescence, 48 h; series mostly up to 57.5 µM.
Procedure, shortened: as §1

Structure (SMILES) | activity change, negative = cytotoxicity | Potency
O=C(OCc1cccc(O)c1O[C@@H]1O[C@H](CO)[C@@H](O)[C@H](O)[C@H]1O)C1(O)C(=O)C2C=CC1C1C=CC(=O)C(O)(C(=O)OCc3cccc(O)c3O[C@@H]3O[C@H](CO)[C@@H](O)[C@H](O)[C@H]3O)C21 (some centres undefined) | -8.79% [at 11.6 µM] | 
C/C=C(\C)C(=O)O[C@H]1[C@H](O)[C@]2(COC(C)=O)[C@H](O)C[C@]3(C)C(=CCC4[C@@]5(C)CC[C@H](O[C@@H]6O[C@H](C(=O)O)[C@@H](O[C@@H]7O[C@H](CO)[C@@H](O)[C@H](O)[C@H]7O)[C@H](O)[C@H]6O[C@@H]6O[C@H](CO)[C@@H](O)[C@H](O)[C@H]6O)[C@](C)(CO)C5CC[C@]43C)[C@@H]2CC1(C)C (some centres undefined) | 15.8% [at 11.6 µM] | 
CC(=O)O[C@@H]1C[C@@]23C[C@@]24CC[C@H](OC2OC[C@@H](O)[C@H](O)[C@H]2O)C(C)(C)[C@@H]4CC[C@H]3[C@]2(C)CC3OC4(C[C@@H](C)C3[C@@]12C)OCC1(C)OC14 (some centres undefined) |  | inactive
COc1ccc2c(c1O)OC[C@H]1c3ccc(O)cc3O[C@@H]21 |  | inactive
CC1=CC(=O)C2C(C)(C)CCCC2(C)C12CCC1(COC(=O)C1)O2 (centres undefined) |  | inactive
C[C@]1(O)CC[C@@H]2C(C(=O)O)=CO[C@@H](O[C@@H]3O[C@H](COC(=O)c4ccc(O)cc4)[C@@H](O)[C@H](O)[C@H]3O)[C@@H]21 |  | inactive
O=C(c1ccccn1)c1cnn2c(-c3ccncc3)ccnc12 |  | inactive
C=CC1(C)C=C2C(O)CC3C(C)(C(=O)O)CCCC3(C)C2CC1 (centres undefined) |  | inactive
COC(=O)C1=CO[C@@H](O[C@@H]2O[C@H](COC(=O)/C=C/c3cc(OC)c(O)c(OC)c3)[C@@H](O)[C@H](O)[C@H]2O)[C@@H]2C(CO)=CC[C@H]12 |  | inactive
CC12CCC3C(C)(C)C(O)CCC3(C)C1Cc1c(oc(C(=O)O)cc1=O)O2 (centres undefined) |  | inactive
C=C(C)C(C)C1OC23CC4(CO2)C(CCC2C5(C)CCC(OC6OCC(O)C(OC7OC(CO)C(O)C(OC8OCC(O)C(O)C8O)C7O)C6OC6OC(CO)C(O)C6O)C(C)(C)C5CCC24C)C3C(C)(O)C1OC(C)=O (centres undefined) | 1.27% [at 11.6 µM] | 
CC(=O)Oc1cc2c(s1)CCN([C@H](C(=O)C1CC1)c1ccccc1F)C2 |  | inactive
Cc1ncc([N+](=O)[O-])n1CC(O)CN1CCOCC1 (centres undefined) |  | inactive
O=C(c1ccc(NS(=O)(=O)c2cccc3cccnc23)cc1)N1CCN(CC2CC2)CC1 |  | inactive
C/C(=C\CCC(C)(O)c1ccc(C)cc1)C(=O)O (centres undefined) |  | inactive
COc1cc(C2Oc3c(OC)cc(/C=C/C(=O)OC[C@H]4O[C@@H](OC(C)(C)C(=O)O)[C@H](O)[C@@H](O)[C@@H]4O)cc3C2CO)ccc1O (some centres undefined) |  | inactive
CC(C)CC1NC(=O)C(C(C)c2ccccc2)NC(=O)C(C(C)C)NC(=O)C(C)NC(=O)CCCNC(=O)C(Cc2c[nH]c3ccccc23)NC(=O)C(C)NC1=O (stereo not drawn) (cyclo([GABA]AV[ξPhe(βξ-Me)]LAW); configuration not given here) |  | inactive
C=CC1C(O[C@@H]2O[C@H](CO)[C@@H](O)[C@H](O)[C@H]2O)OC=C(C(=O)OC)C1CC(=O)O (some centres undefined) |  | inactive

Structure (SMILES) | activity change, negative = cytotoxicity | Potency
CC1CCC2(NC1)OC1C(=O)C3C4CCC5CC(O[C@@H]6O[C@H](CO)[C@@H](O)[C@H](O)[C@H]6O[C@@H]6O[C@@H](C)[C@H](O)[C@@H](O)[C@H]6O)CCC5(C)C4CCC3(C)C1C2C (some centres undefined) |  | inactive
C=C(C(=O)O)C1CCC(C)C2CCC(=O)OC2(C)C1 (centres undefined) |  | inactive
CC1(C)C(=O)N2c3ccccc3[C@]3(CC(n4cnc5ccccc5c4=O)C(=O)O3)[C@H]2N1O (some centres undefined) |  | inactive
CC(C)c1nc(N(C)S(C)(=O)=O)nc(-c2ccc(F)cc2)c1/C=C/[C@@H](O)C[C@@H](O)CC(=O)O |  | inactive
O=C(O)Cc1nn(Cc2nc3cc(C(F)(F)F)ccc3s2)c(=O)c2nccnc12 |  | inactive
O=C(O)CCc1cc2ccoc2cc1O[C@@H]1O[C@H](CO[C@@H]2OC[C@](O)(CO)[C@H]2O)[C@@H](O)[C@H](O)[C@H]1O |  | inactive
COc1ccc(/C=C/C(=O)O[C@@H]2[C@@H](OC(C)=O)[C@@H](OC(C)=O)[C@H](O[C@H]3[C@@H]4C=CO[C@@H](O[C@@H]5O[C@H](CO)[C@@H](O)[C@H](O)[C@H]5O)[C@@H]4[C@@]4(CO)O[C@@H]34)O[C@H]2C)cc1O |  | inactive
C=CC(C)(O)CC/C=C(\C)C(=O)OC1CC2(C(=O)O)CCC3(C)C(=CCC4C5(C)CCC(OC6OC(COC7OCC(O)C(O)C7O)C(O)C(OC7OCC(O)C(O)C7O)C6OC6OC(CO)C(O)C(O)C6OC6OCC(O)C(O)C6O)C(C)(C)C5CCC43C)C2CC1(C)C (centres undefined) | 13.4% [at 6.55 µM] | 
C=C1CC2[C@]3(C)C(=C(O)C(=O)[C@@]2(C)[C@]2(C(=O)OC)C(=O)C(C)OC(=O)[C@@]12C)C(C)(C)C(=O)CC3O (some centres undefined) |  | inactive
C=C1CCC(OC(C)=O)C2(C)CC3(O)OC(=O)C(C)=C3CC12 (centres undefined) |  | inactive
C[C@@H]1CC[C@H]2C(C)(C)[C@H](O)[C@H](O)C[C@]2(C)[C@@]12Cc1c(O)cc3c(c1O2)CNC3=O |  | inactive
C[C@H]1[C@H](C)CC[C@]2(C(=O)O[C@@H]3O[C@H](CO)[C@@H](O)[C@H](O)[C@H]3O)CC[C@]3(C(=O)O)C(=CCC4[C@@]5(C)CC[C@H](O[C@@H]6O[C@H](CO)[C@@H](O)[C@H](O)[C@H]6O)C(C)(C)C5CC[C@]43C)[C@H]12 (some centres undefined) | 13.2% [at 11.6 µM] | 
C1CCN2CC3C[C@@H](CN4CCCC[C@@H]34)[C@H]2C1 |  | inactive
O=C(COc1ccc(Cl)cc1)NC1CCC(NC(=O)COc2ccc(Cl)cc2)CC1 (centres undefined) |  | inactive
COc1cc(C(O)C(CO)Oc2ccc(CCCO[C@@H]3O[C@@H](C)[C@H](O)[C@@H](O)[C@H]3O)cc2OC)ccc1O (some centres undefined) |  | inactive
CC(C)=CC/C=C(/C)[C@H]1CC[C@]2(C)[C@@H]1[C@H](O)CC1[C@@]3(C)CC[C@H](O)C(C)(C)[C@@H]3[C@@H](O[C@@H]3O[C@H](CO)[C@@H](O)[C@H](O)[C@H]3O[C@@H]3O[C@@H](C)[C@H](O)[C@@H](O)[C@H]3O)C[C@]12C (some centres undefined) |  | inactive
CC1CC(O)C2(C)C(C(=O)O)=CCCC2C1(C)CCc1ccoc1 (centres undefined) |  | inactive
